{
  "source": "PubChem BioAssay (NCI)",
  "note": "Values joined by “and” are separate entries in the source; they are usually repeats but may differ in a detail not shown here. Identical values can stand only once. Compounds without any hit were thinned out: in the full panel of roughly 83,000, 20% have a hit.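 Note: values are percent growth. 100 is the growth of untreated cells, values between 100 and 0 indicate rising inhibition; between -100 and 0 indicates cell death.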 Active and inactive are the calls of the source. How the source made its calls: active means growth percent below 10; inactive means the rest.",
  "data": [
    {"test_system": "MDA-MB-468 breast", "test": "NCI-60 one-dose screen, 48 h (100 = growth as untreated, 0 = no growth, -100 = all killed)", "conditions": "10 µM unless noted", "values": [
      {"smiles": "CC1CN(S(=O)(=O)c2oc(-c3ccc(Cl)cc3)nc2C#N)CC(C)O1", "note": "(stereo unspecified)", "growth": "70% (inactive)"},
      {"smiles": "O=C(Nc1ccc(Br)cc1)c1cc(Br)ccc1O", "growth": "-18.1% (active) and 15% (inactive)"},
      {"smiles": "CCN(CC)Cc1cc(C=C2C(=O)NC(=S)NC2=O)cc(OC)c1O", "growth": "108% (inactive)"},
      {"smiles": "O=C(N/N=C/c1ccccc1O)c1ccccc1O", "growth": "17% (inactive)"},
      {"smiles": "Cc1cc(C)on1", "growth": "98.5% (inactive)"},
      {"smiles": "O=C1CSC2=NCCN12", "growth": "105% (inactive) and 100% (inactive)"},
      {"smiles": "O=C(/C=C/c1cn(-c2ccccc2)nc1-c1ccccc1)CCC(=O)NO", "growth": "101% (inactive)"},
      {"smiles": "Cc1ccc(NC(=O)c2ccc(CN3CCN(C)CC3)cc2)cc1Oc1ccc(-c2[nH]nc3ncnc(N)c23)cc1", "growth": "59.3% (inactive)"},
      {"smiles": "c1ccc(CO[C@H]2CO[C@H]3[C@@H]2OC[C@H]3OCc2ccccc2)cc1", "growth": "112% (inactive)"},
      {"smiles": "Cc1ccc(=O)n(-c2ccc(Br)cc2F)c1", "growth": "102% (inactive)"},
      {"smiles": "CC(=O)NCCCS(=O)(=O)O", "growth": "113% (inactive)"},
      {"smiles": "CCS/C(Nc1ccccc1)=C(\\C#N)C(=O)N/N=C/c1ccc(Cl)cc1Cl", "growth": "19.6% (inactive)"},
      {"smiles": "COc1ccc(NC(=O)C(=O)c2c[nH]c3ccc(F)cc23)cc1", "growth": "95.3% (inactive)"},
      {"smiles": "CC1(C)CC2=C3C=C[C@@H]4[C@@]5(C)CC[C@H](O)C(C)(C)[C@@H]5CC[C@@]4(C)[C@]3(C)CC[C@@]2(C(=O)O)CC1=O", "growth": "81.4% (inactive)"},
      {"smiles": "COc1nc2c(c(=O)n1C)CN(c1ccccc1)C(=O)C(C)N2", "note": "(stereo unspecified)", "growth": "86.3% (inactive)"},
      {"smiles": "CNC(=O)c1cc(-c2ccc(NC(=S)Nc3cccc(C(F)(F)F)c3)cc2)nc2cccnc12", "growth": "47.9% (inactive)"}
    ]}
  ]
}
